Screening data (PubChem)
KB-V1 cytotox: KB-V1 MDR subline cytotoxicity; KB-V1 MDR cells viability, CellTiter-Glo, 72 h; Potency, µM (highest dose often 46.1 µM), actives largely listed as cytotoxic; 400,000 compounds, 3.4% hits; also: % is scaled to controls: 0 for no effect and ±100 for the full control effect; nearly all actives have a fitted effect of over 60% in size
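qHTS viability screen in drug-selected KB-V1 MDR cells: 72 h compound treatment at 37 degrees C, ATP luminescence end point.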
ATXN2 expr inh: reduces ATXN2 reporter expression in HEK-293 cells; Potency, µM (doses to about 57 µM), without a hit: top-dose activity change, negative = inhibition, actives largely listed as inhibitors; 360,000 compounds, 0.72% hits; HEK-293 ATXN2-luciferase reporter, luminescence, 24 h; also: % is scaled to controls: 0 for no effect and ±100 for the full control effect; nearly all actives have a fitted effect of over 55% in size
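ATXN2-luciferase reporter cells (luciferase flanked by upstream and downstream ATXN2 gene portions) were treated 24 h at 37 °C with compounds at up to 57 uM. SteadyGlo luminescence gave expression; GF-AFC fluorescence gave viability.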
HT1080 IDH1KD tx: toxicity to HT-1080 IDH1 knockdown cells (counter line). HT-1080 IDH1 knockdown viability, ATP luminescence, 48 h. 360,000 compounds, 2% hits. Potency, µM (titrated, usually from 46.1 µM), for inactives: top-dose activity, negative = toxicity, hits mostly cytotoxic. AID 686971;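 also: 0% = DMSO wells and -100% = cell-free medium wells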
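Assay cells: HT-1080 with IDH1 knockdown, 750 per well, RPMI/5% FBS. Exposure: 48 h at 37 °C following 2 h pre-incubation. Read: CellTiter-Glo luminescence; fitted concentration-response, curve class assigned.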
KB-3-1 tox: KB-3-1 parental cell cytotoxicity; AID 1347075; KB-3-1 viability, CellTiter-Glo ATP luminescence, 72 h; Potency, µM (titrated, usually from 46.1 µM), most hits filed as cytotoxic; 400,000 compounds, 1.4% hits; also: % is scaled to controls: 0 for no effect and ±100 for the full control effect; nearly all actives have a fitted effect of over 60% in size
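Luminescent ATP read-out (CellTiter-Glo) measures survival of drug-naive KB-3-1 cells after 72 h compound exposure at 37 °C. Titration series was screened from lowest to highest concentration, with DMSO vehicle plates as background controls.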
HT1080-NT tox: kills 2HG-producing HT-1080-NT fibrosarcoma cells; 360,000 compounds, 1.6% hits; AID 686970; Potency, µM (titrated, usually from 46.1 µM), for inactives: at the top dose activity, negative = less viability, most hits filed as cytotoxic; HT-1080-NT fibrosarcoma viability, CellTiter-Glo ATP luminescence, 48 h;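 also: NT is the 2HG producing partner of a matched IDH1 knockdown line; 0% = DMSO-treated cells and -100% = media-only wells without cells; nearly all actives have a fitted effect of over 55% in size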
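Compounds were tested in concentration-response format on HT-1080-NT cells for 48 hours at 37 degrees C. Cell viability came from CellTiter-Glo luminescence; curves were classified by r2, response magnitude and activity.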
S2 tox: reduces viability in counter-screen for ATXN expression inhibitors | Potency, µM (top dose mostly 56.7 µM), hits mostly cytotoxic | S2 cells (HEK-293 line with an ATXN2-luciferase reporter) viability, CellTiter-Fluor protease fluorescence, 24 h | AID 651635 | 400,000 compounds, 0.49% hits; also: nearly all actives have a fitted effect of over 40% in size
* marks the source's active call; other numbers are inactive results; i = inactive; u = inconclusive; x = no result given; ! = repeats disagree; [ ] = another dose, or the depositor's remark. An excerpt weighted towards active compounds, which were near 6.2% of everything screened. Calls follow the shape of the dose curve; as a rule, active = well fitted curve in the direction sought with a large enough effect; inconclusive = small, poorly fitted or top-dose-only effect, or another doubt; inactive = no such curve, though single readings can be large; an effect the other way counts as inactive or inconclusive. Potency is read from the fitted curve at half-maximal effect.

SMILES	KB-V1 cytotox	ATXN2 expr inh	HT1080 IDH1KD tx	KB-3-1 tox	HT1080-NT tox	S2 tox
O=C1NC(Cc2ccccc2)c2nc3cc(F)c(F)cc3c(=O)n2-c2cc3ccccc3cc21 (stereo not given)	u	-31.9%	u	14.6µM*	u	u
COc1ccc(C2CC(=O)C=C(NCc3ccccc3)C2)cc1 (stereo not given)	u	-4.6%	18.4µM*	u	23.1µM*	i
CN(C)c1ccc(N=Nc2ccc(/C=C/c3ccnc4ccccc34)cc2)cc1	i	x	x	i	x	x
C1=Nc2ccccc2CN1c1ccccc1	i	49.1%	5.1%	i	6.3%	i
O=C(O)c1ccccc1NC(c1ccccc1)c1ccc2cccnc2c1O (stereo not given)	u	u	8.2µM*	u	-22.5%	u
O=C(Nc1cccc(-c2nc3ccccc3o2)c1)c1cccc2c(Cl)cccc12	i	13.1%	x	i	x	i
Cc1cccc(NC(=O)c2ccc(COc3ccc4ccccc4c3)o2)n1	i	34.1%	-12.0%	i	-7.3%	i
COCCCn1c(C2CCCCC2)nc2oc3cc(OC)ccc3c(=O)c2c1=O	23.1µM*	-1.5%	14.9%	u	9.3%	u
COc1cc(NC(=O)c2cnc(N)s2)cc(C(=O)Nc2cccc(C(F)(F)F)c2)c1	i	-5.1%	-2.9%	i	0.4%	35.5µM*!
COc1cc(/C=N/n2nnnc2Nc2ccccc2)cc(OC)c1OC	2.59µM*	4.5%	0.3%	i	0.4%	i
O=C(C[n+]1ccccc1Br)c1ccc2c(c1)CCCC2	i	x	x	u	x	x
CCCn1c(NC(=O)c2cccc(S(=O)(=O)N3CCCC3)c2)nc2ccccc21	16.4µM*	15.8µM*	u	16.4µM*	u	u
CCCCCCC[n+]1ccc(C)c2ccccc21	i	x	x	0.581µM*	x	x
O=C(CSc1ccc(-c2ccco2)nn1)NCc1ccc(F)cc1	i	9.8%	-6.5%	i	-3.1%	i
O=C(C1CC1)N1c2ccccc2Sc2ccccc21	u	-32.5%	18.4µM*	20.6µM*	u	i
COc1ccc(OC)c(CNCc2c(C(=O)O)n(Cc3cccc(F)c3)c3cc(OC)ccc23)c1	i	16.4%	x	i	x	u
Cc1cc(/C=N/n2cnnc2)c(C)n1-c1ccc2c(c1)OCO2	5.17µM*	-9.1%	-16.3%	i	-2.1%	i
Cc1cccc(C(c2sc3nc(-c4ccco4)nn3c2O)N2CCN(c3ccccc3F)CC2)c1 (stereo not given)	u	13.4%	x	i	x	i
O=C(Nc1ccc(Oc2cccnc2)cc1)C1CCN(Cc2cc(Cl)ccc2O)CC1	u	x	u	16.4µM*	u	u
Cc1[nH]nc2c1C(c1cc(Br)cs1)C(C#N)=C(N)O2 (stereo not given)	16.4µM*	-38.6%	u	13µM*	u	i
COc1ccc(C2=C(Nc3ccc(C)cc3C)c3ccccc3C2=O)cc1	i	-0.2%	x	i	x	u
Cc1ccc(-c2nnc(SCC(=O)Nc3ccc4c(c3)oc3ccccc34)n2C)c(Cl)c1	2.59µM*	-7.1%	-3.7%	i	u	i
O=S(=O)(Nc1cccc2ccccc12)c1cccs1	i	29.3%	-1.1%	i	1.6%	i
CCCCN1CC(c2nc3ccccc3n2CCCCOc2cccc(C)c2C)CC1=O (stereo not given)	18.4µM*	u	x	i	x	u
COc1cccc(NC(=O)c2ccccc2Br)c1	i	x	6.3%	i	3.9%	i
SMILES	KB-V1 cytotox	ATXN2 expr inh	HT1080 IDH1KD tx	KB-3-1 tox	HT1080-NT tox	S2 tox
O=C(Cn1cnc([N+](=O)[O-])c1)Nc1cc(Oc2ccc(Cl)cc2Cl)cc([N+](=O)[O-])c1	i	u	u	u	20.6µM*	i
COc1ccc(-c2cc(NC=O)c3ncc(-c4ccc(OC)c(OC)c4)n3c2)cc1OC	u	-13.3%	u	u	u	i
COc1cccc(C2=CC(c3ccccc3)n3nnnc3N2)c1 (stereo not given)	6.51µM*	63.5%	u	u	7.94µM*	i
CC(C)C[C@H]1CN=C(Nc2ccccc2)N1CCCC1CCCCC1	i	25.1µM*	-23.4%	i	-19.0%	x
CCCCNC(=O)CSc1nc2ccccc2c(=O)n1Cc1ccc2c(c1)OCO2	i	x	2.5%	i	0.8%	x
CC(C)(C)n1nnnc1C(c1cccnc1)N(Cc1ccccc1)Cc1ccco1 (stereo not given)	u	-15.0%	5.4%	i	10.6%	i
CC(C)(C)C(=O)Cn1c(=O)n(-c2ccc(Cl)cc2)c(=O)c2c3c(sc21)CCCC3	i	-16.3%	x	i	x	u
CCOc1ccc(-n2c(-c3ccccc3)c[n+]3c2CCC3)cc1	u	-29.6%[11.3 µM]	8.2µM*	i	u	u
COc1ccc(C)cc1NC(=O)N1CCN(c2cc(-c3noc(C)n3)ccc2C)CC1	u	-8.0%	x	i	x	i
CCOc1ccc(NC(=O)c2ccc(F)c(S(=O)(=O)N3CCCC3)c2)cc1	u	x	-23.7%	u	-16.5%	u
CC(C)(C)OC(=O)CNC(=O)c1nc[nH]c1C(=O)NCc1ccc(CNC(=O)OC(C)(C)C)cc1	i	-17.5%	1.1%	u	-6.4%	i
O=C(c1ccc2c(c1)N(Cc1ccc(Cl)cc1)C(=O)c1ccccc1S2(=O)=O)N1CCOCC1	i	7.8%	x	i	x	i
O=C(c1ccccc1)c1ccccn1	i	4.1%	8.1%	i	1.6%	i
Cc1ccccc1C(=O)Nc1nnc(S(=O)(=O)N(C)Cc2ccc(Cl)cc2)s1	i	x	x	i	x	x
COc1ccc(NC(=O)CC2C(=O)N(c3ccc(C)cc3)C(=O)N2CCc2ccccc2)cc1 (stereo not given)	i	-1.9%	x	u	x	u
COc1ccc2[nH]cc(/C=C/C(=O)c3ccccc3)c2c1	i	82.9%	18.4µM*	i	18.4µM*	x
CCOC(=O)C(C)(C)N(Cc1cccc(C)c1)S(=O)(=O)c1ccc(Cl)c([N+](=O)[O-])c1	i	u	u	20.6µM*	-10.5%	x
Cc1ccc2nc3n(c(=O)c2c1)-c1cc2ccccc2cc1C(=O)NC3Cc1ccc(O)cc1 (stereo not given)	i	u	13µM*	u	9.2µM*	u
C=CCNC(=S)NNC(=O)c1ccc(Br)cc1	11.6µM*	-3.3%	4.4%	14.6µM*	10.6%	i
Clc1cccc(Cl)c1CO/N=C/c1c(-c2ccccc2)nc2n1CCS2	12.6µM*	x	-30.0%	u	u	x
CCn1cc(/C=N/NC(=O)c2cc3c(ccc4ccccc43)o2)c2ccccc21	18.4µM*	-15.5%	-25.7%	u	-23.8%	i
COc1ccc(S(=O)(=O)NCCc2sc(C)nc2C)cc1F	16.4µM*	-19.1%	x	u	x	i
COc1ccc(-n2cnnc2SCC(=O)Nc2cc(S(=O)(=O)N3CCCCC3)ccc2C)cc1	u	-0.8%	6.3%	i	-2.6%	i
